In article PMC5540273 (PLoS ONE, 2017):

Tests used:
AAK1 = settings: concentration: 1 μM, replicates: in singlicate; n = 1
ABL1-nonphosphorylated = settings: concentration: 1 μM, replicates: in singlicate; n = 1
ABL1-phosphorylated = settings: concentration: 1 μM, replicates: in singlicate; n = 1
ABL2 = settings: concentration: 1 μM, replicates: in singlicate; n = 1
ACVR1B = settings: concentration: 1 μM, replicates: in singlicate; n = 1
ACVR1 = settings: concentration: 1 μM, replicates: in singlicate; n = 1
ACVR2A = settings: concentration: 1 μM, replicates: in singlicate; n = 1
p38-alpha = system: T1, p38-alpha
T1 construct: gene MAPK14

p38-beta = system: T2, p38-beta
T2 construct: gene MAPK11
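Throughout, for %Inh: KINOMEscan kinase panel screen.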
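Throughout, for Kd: kd values determined as follow-up on hits from a single-replicate KINOMEscan panel screen.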

| Structure (SMILES) | %Inh (AAK1) [%] | %Inh (ABL1-nonphosphorylated) [%] | %Inh (ABL1-phosphorylated) [%] | %Inh (ABL2) [%] | %Inh (ACVR1B) [%] | %Inh (ACVR1) [%] | %Inh (ACVR2A) [%] | Kd (p38-alpha) [nM] | Kd (p38-beta) [nM] |
| --- | --- | --- | --- | --- | --- | --- | --- | --- | --- |
| Cc1cccc(-c2nc(Nc3cccc(C(N)=O)c3)c3ccccc3n2)n1 [GW876019] | 0 | 25 | 20 | 15 | 83 | 0 | 12 |  |  |
| Cc1ccccc1-n1cnc2c(N)ncnc21 [SKF-97510] | 1 | 100 | 3 | 0 | 0 | 10 | 0 |  |  |
| CS(=O)(=O)c1ccc(-c2nc3n(c2-c2ccncc2)CCC3)cc1 [SKF-105942] | 14 | 0 | 8 | 9 | 0 | 10 | 0 |  |  |
| Cc1ccc(NC(=O)Nc2cccc(Cl)c2)cc1-c1ccc(C(=O)Nc2ccncc2)cc1 [GSK1398468] | 37 | 0 | 1 | 17 | 0 | 0 | 0 |  |  |
| Cc1ccc(NC(=O)Nc2cc(C(C)(C)C)nn2-c2ccccc2)cc1 [GSK1014915] | 0 | 0 | 2 | 14 | 0 | 7 | 6 | 58 | 540 |
| Cc1csc(-c2nc(Nc3ccncc3)c3ccccc3n2)n1 [GW869640] | 31 | 31 | 15 | 7 | 94.7 | 0 | 3 |  |  |
| Cc1cc(-c2ccc3c(c2)CC[C@@H](N[C@@H](C)c2ccccc2)C3)cnc1N.Cl [GW412617] | 100 | 8 | 9 | 6 | 0 | 34 | 0 |  |  |
| CC(=O)Nc1nc2cnc(Nc3cc(NC(=O)c4cccc(CCC#N)c4)ccc3C)nc2s1 | 6 | 94.8 | 29 | 29 | 0 | 0 | 0 |  |  |
| Cc1cc(N2Cc3ccccc3C2)nc(Nc2ccc(S(=O)(=O)N3CCOCC3)cc2)n1.Cl [GSK1669917] | 1 | 0 | 0 | 0 | 0 | 2 | 0 |  |  |
| Cc1c(Cn2ccn3c(=O)cc(N4CCOCC4)nc23)cccc1C(F)(F)F [GSK2289044] | 16 | 0 | 0 | 0 | 0 | 3 | 0 |  |  |
| O=C(Nc1n[nH]c2nc(-c3nccs3)c(Br)cc12)C1CCCC1 [SB-742609] | 15 | 7 | 1 | 25 | 0 | 7 | 0 |  |  |
| Cc1ccc(C(=O)Nc2ccc(Nc3ccnc4cc(-c5ccccn5)ccc34)cc2O)cc1.Cl [GW440146] | 4 | 68 | 31 | 18 | 0 | 0 | 0 |  |  |
| COC(=O)c1c(-c2ccccc2)c2cc(OC)ccc2c(=O)n1Cc1ccccc1 | 22 | 66 | 0 | 12 | 0 | 0 | 0 |  |  |
| COc1cc2ncn(-c3cc(OCC4CCCO4)c(C(N)=O)s3)c2cc1OC (centres unmarked) [GSK204607] | 17 | 0 | 0 | 0 | 0 | 46 | 0 |  |  |
| Cl.Oc1ccc(-c2nc(-c3ccccc3)[nH]c2-c2ccncc2)cc1 [SB-428218] | 7 | 72 | 56 | 30 | 0 | 7 | 0 |  |  |
| Nc1ncnc2[nH]c(-c3ccccc3)nc12 [AH5015] | 0 | 7 | 44 | 19 | 0 | 37 | 7 |  |  |
| CC1=C(C(=O)Nc2cc3cn[nH]c3cc2F)C(c2ccc(C(F)(F)F)cc2)CC(=O)N1 (centres unmarked) [GSK429286] | 0 | 0 | 0 | 19 | 0 | 0 | 83 |  |  |
| Cc1ccc(-c2cc(-c3c[nH]nc3-c3ccccn3)ccn2)cc1 [GW684088] | 22 | 35 | 21 | 0 | 65 | 29 | 0 |  |  |
